Assay outcomes: PubChem, National Center for Advancing Translational Sciences (NCATS)
KDM5B inhibitor: KDM5B demethylase inhibition. Q9UGL1. KDM5B demethylase, FDH-coupled NADH fluorescence (FDH is formaldehyde dehydrogenase). Potency, µM (series often up to 57.7 µM), usual class: inhibitors. 220,000 tested, 2.6% active. AID 1347165; active = well fitted inhibition curve with a large enough effect; inconclusive = small, poorly fitted or top-dose-only effect; inactive = no such curve, though single readings can be large or run the other way; also: potency is read from the fitted curve at half-maximal effect; 0% is about no effect; nearly all actives have a fitted effect of over 70% in size
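Compound dilutions met 200 nM (final) KDM5BΔAP for 10 min at room temperature before substrate addition. The substrate mix held 12.5 µM H3K4me3 with cofactors 25 µM α-ketoglutarate and 50 µM Fe²⁺. NADH signal gain over 30 min defined activity.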
IP6K1 inh: IP6K1 kinase inhibition. Q92551. IP6K1 kinase, ADP-Glo luminescence, 2 h; stronger effect = lower value. activity change, % (series mostly up to about 58 µM). 140,000 tested, 0.81% active. AID 1645851; in the data active = activity change below about -25%; also: % is scaled to controls: 0 for no effect and ±100 for the full control effect
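ADP-Glo luminescence measures ADP made by human IP6K1 during a 2 h RT reaction with ATP/IP6 (mix at 1.3 mM/130 uM); top library doses 57.5 and 19.1 uM final.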
* = called active by the depositor; i = inactive; u = inconclusive; x = no result shown. An excerpt weighted towards active compounds, which were near 2.8% of everything screened.

SMILES	KDM5B inhibitor	IP6K1 inh
CCC(C)NC(=O)Cn1nc(C)c2sc(-c3ccccc3)nc2c1=O (stereo not drawn)	8.91µM*	24.9
Cc1ccc(C(=O)N2CCCCC2c2nc(-c3ccccc3)n[nH]2)cn1 (stereo not drawn)	x	14.1
COC(=O)c1cccnc1-n1c(=O)c2cccnc2n(CC(=O)Nc2c(C)cc(C)cc2C)c1=O	i	17.7
Cc1noc2c(NCc3cnccn3)cc(-c3ccc(Cl)cc3)nc12	i	-9.0
COc1ccc(NC(=O)c2cc(-c3ccc[nH]3)n[nH]2)cc1	i	6.4
CCC1=C(c2ccc(C)cc2)S(=O)(=O)N=C1N1CCC(C(=O)NCc2ccc(N(C)C)cc2)CC1	u	18.1
O=c1ccc(N2CCC(NS(=O)(=O)c3ccc(F)c(F)c3)CC2)nn1CC1CC1	u	9.9
CNC(=O)NC(=O)C(C)N(C)Cc1ccccc1 (stereo not drawn)	i	x
COC(=O)c1ccccc1NC(=O)N1CCN(CCc2ccncc2)CC1	i	x
Cc1cccc(C)c1OCC(=O)Nc1cccc2cccnc12	i	x
Cc1noc(C)c1S(=O)(=O)Nc1cccc(C(F)(F)F)c1	i	x
O=C(C1CC(=O)N(c2n[nH]c3ccccc23)C1)N1CCc2ccccc2C1 (stereo not drawn)	i	0.9
O=[S+]1([O-])NCC2(CCN(CC3CCNCC3)C2)Nc2ccccc21 (stereo not drawn)	i	1.3
Cc1ccc(-n2c(=O)c3c4c(sc3n(CC(=O)Nc3cccc(Cl)c3)c2=O)CCCCC4)cc1C	i	5.6
Cc1ccc(NC(=O)NCc2c(C)nn(C)c2C)cc1C	i	x
O=C(c1ccc(Cl)cc1)N1CC2(CCCN2C2COC2)Cc2ccccc21 (stereo not drawn)	89.1µM*	-0.3
O[C@@H]1C[C@@H](c2nnc3n2CCN(Cc2ccccn2)C3)N(Cc2ccccc2)C1	u	-2.7
COc1ccc(C2Cn3cnc(C(=O)N4CCC(C(=O)Nc5ccc(C)cc5)CC4)c3CO2)cc1 (stereo not drawn)	i	0.0
CCc1noc(-c2cccn3c(CNC(=O)Cc4ccc(C)cc4)nnc23)n1	25.1µM*	22.6
Cc1c(C(=O)N(C)c2ccccc2)nnn1-c1ccc(Cl)cc1	i	x
O=S(=O)(NCC(O)Cn1c2ccc(Cl)cc2c2cc(Cl)ccc21)c1ccccc1 (stereo not drawn)	i	x
CC(=O)N1CCCC2(C1)CN(C)c1ccc(C(=O)NCC(C)C)cc12 (stereo not drawn)	31.6µM*	4.7
COc1ccc2cc(C(=O)N3CC(N(Cc4cccnc4)S(C)(=O)=O)C3)[nH]c2c1	i	15.5
COc1cc2ncnc(N3CC4CCC(C3)N4CC(F)(F)F)c2cc1OC	i	27.6
COc1ccc(-c2noc([C@@H]3CCCN3C(=O)Cc3ccc(C)cc3)n2)cc1	i	8.8
SMILES	KDM5B inhibitor	IP6K1 inh
Cc1ccc(-c2ccc(CCC(=O)N[C@@H]3CCOC[C@H]3OCC(=O)O)o2)cc1	28.2µM*	-9.4
O=C(Nc1ccc([N+](=O)[O-])cc1)NC1CCCN(CCn2nc3n(c2=O)CCCC3)C1 (stereo not drawn)	x	24.2
Cc1ccsc1-c1[nH]nc2ncc(-c3ccccc3F)nc12	i	16.6
O=c1c2nc(OCc3ccccc3)ccc2ncn1Cc1ccccc1	u	-5.4
Cc1ccc(NC(=O)c2cc3n(n2)CC(c2ccc4c(c2)OCO4)OC3)c(Cl)c1 (stereo not drawn)	u	-3.8
O=C(CCNc1cnc2cnccn12)NCc1ccc(F)c(Cl)c1	25.1µM*	14.4
CNC(=O)C1CCCN(S(=O)(=O)c2c(C)nn(CC(=O)N3CCc4ccccc43)c2C)C1 (stereo not drawn)	i	x
COc1ccc(-c2cnc3n[nH]c(-c4ccccc4C)c3n2)cn1	u	6.5
COc1ccc(NC(=O)c2ccc3c(c2)NC(C)(COc2ccc4[nH]ccc4c2)CO3)cn1 (stereo not drawn)	20µM*	-12.3
COc1ncccc1-c1cnc2[nH]cc(CC(=O)Nc3ccncc3)c2c1	39.8µM*	-22.9
CC(C)(C)CC(=O)N[C@H]1C[C@H]2C(=O)Nc3ccc(-c4cccs4)cc3C(=O)N2C1	17.8µM*	13.1
O=C(c1ccc(F)cc1)N1C[C@@H]2C[C@H](C1)c1ccc(NS(=O)(=O)c3cccc(F)c3)c(=O)n1C2	u	0.5
Cc1ccc(C(=O)N2CCc3onc(-c4cccc5ccccc45)c3C2)cc1	u	4.2
Cc1cc2cc(-c3c(C)noc3C)nc(Nc3ccc(Cl)cc3)c2o1	22.4µM*	16.0
COc1ccccc1-c1nc2nccc(-c3ccccc3)n2n1	i	-4.5
Cc1noc(C)c1CN[C@@H]1CCC[C@@H](C(=O)N2CCN(C)CC2)CC(=O)N(C)C1	i	4.1
O=C(NC1CCN(c2cc(-c3ccc(F)cc3)[nH]n2)CC1)c1ccc2[nH]ccc2c1	u	8.3
O=C1COc2ccc(-c3cn[nH]c3)nc2CN1Cc1ccc(C(F)(F)F)cc1	i	-18.3
CCc1ccc(C(CNC(=O)c2n[nH]c(=O)c3ccccc23)N(C)C)cc1 (stereo not drawn)	i	x
COc1ccc(C)cc1-c1nccc2c(=O)cc(-c3cnn(C)c3)oc12	i	-16.0
COCCN1Cc2nc(Nc3ccc(C(F)(F)F)cc3)ccc2OCC1=O	25.1µM*	-17.3
CCN=C1S/C(=C/c2ccc(-c3ccc(Cl)cc3C(=O)O)o2)C(=O)N1CC	i	x
O=C(O)C[C@@H]1CCN(S(=O)(=O)c2ccc(F)cc2)C[C@@H]1CC1=NCCc2cc(F)ccc21	20µM*	9.6
Cc1cc(-c2cc3c(nc2-c2ccccc2)nc(C(=O)NC2CCN(C)CC2)n3C)ccn1	31.6µM*	8.2
Cc1ccc(-c2cc(C(=O)N3CCC(Cc4nncn4C(C)C)CC3)c3ccccc3n2)cc1C	28.2µM*	8.0
SMILES	KDM5B inhibitor	IP6K1 inh
Cc1cccc(Cn2c(-c3ccccc3)nc3ccccc32)c1	u	-19.2
COc1ccc(-c2ccc3nnc(CNC(=O)C(C)Oc4cccc(Cl)c4)n3n2)cc1 (stereo not drawn)	28.2µM*	-0.7
O=C(CCC1CCCC1)N1CCC(Cc2nc(C3CCOCC3)no2)CC1	i	13.1
CCn1ccnc1CNc1ccc(-c2nc(-c3ccccc3C)no2)cn1	28.2µM*	9.1
Cc1ccc(-c2cc(N3CCCN(C(=O)c4ccc(N(C)C)cc4)CC3)n[nH]2)cc1C	u	-4.9
C[C@H]1O[C@H](O[C@H]2[C@H](O)[C@@H](O)[C@@H](O[C@H]3[C@H](O)[C@@H](O)[C@H](O)O[C@@H]3CO)O[C@@H]2CO)[C@H](O)[C@@H](O)[C@@H]1N[C@H]1C=C(CO)[C@@H](O)[C@H](O)[C@H]1O	x	0.6
COc1ccccc1CC(=O)N1CCc2c(nc3cc[nH]n3c2=O)C1	28.2µM*	11.7
COc1ccc(CNC(=O)C2CCN(c3nccc(Nc4ccccc4OC)n3)CC2)cc1	x	12.6
CCOc1ccccc1-c1nc(-c2nnn3c2COC(c2ccccc2Cl)C3)no1 (stereo not drawn)	28.2µM*	1.9
COc1ccc(C(=O)NCc2nnc3ccc(-c4ccc(F)cc4)nn23)cc1OC	u	26.2
O=C(N[C@H]1CCN2C(=O)c3cc(-c4ccccc4)ccc3NC(=O)[C@H]12)c1cccs1	i	-2.0
Cc1noc(C)c1-c1cnc(Nc2ccccc2)c2c1CCO2	35.5µM*	-7.1
Cn1ccc2c(C(=O)NCc3cccnc3)nc(-c3ccc(CO)cc3)cc21	i	-12.3
CC(C)NC(=O)Cn1ccc2cc(Cl)ccc21	i	x
CNC(=O)[C@@H]1C[C@@H](n2cc(CNC(=O)Nc3ccc(F)cc3F)nn2)CN1	i	-14.4
CNC(=O)c1cc2cc(-c3c(C)noc3C)nc(-c3cccc(CO)c3)c2o1	35.5µM*	-0.1
COc1ccccc1N1CCN(C(=O)c2c3c(nc4ccccc24)C(=O)N(C2CCCCC2)C3)CC1	i	-0.3
CNC(=O)C1CCN(c2nc3ccccc3nc2C(F)(F)F)CC1	i	-19.8
